The values below come from PubChem BioAssay.

Calls of active or inactive are those of the source. Unless noted, no rule for the calls is given here.

Test [1] concerns Wnt5a (protein binding on small-molecule microarray). Description: small molecules binding Wnt5a protein – biophysical, small-molecule microarray, 635/667 nm fluorescence, primary screen (AID 1142).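 Also: fluorescence read at 667 nm with signal to noise per printed feature.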 Conditions: 635 nm fluorescence, higher = more signal.
A short description of test [2]: ATP-based viability of Huh7 replicon cells – cell-based, CellTiter-Glo luminescence, basal, 48 h, cytotoxicity control for HCV replication inhibitor project, primary screen (AID 1143).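 Also: Huh7 hepatoma cells carrying a hepatitis C replication reporter with no stimulus; test concentration not given here.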 Particulars: higher = more signal, called active from +8 up or from −8 down.
Test [3] in a line: Pseudomonas biofilm growth suppression – PAO1 strain, BacTiter-Glo luminescence, LB-PBS, primary screen (AID 1144). Conditions: P. aeruginosa PAO1 biofilm, 12 h, higher = more signal.
Test [4] is described as follows: basal CRE-LacZ reporter activity in PC12 – cell-based, unstimulated, primary screen (AID 1145). Particulars: no forskolin, luminescence, 4.5 h, higher = more signal, called active from +8 up or from −8 down.
Test [5] is described as follows: forskolin-driven CRE-LacZ activity in PC12 – cell-based, CRE-LacZ reporter, forskolin-stimulated, primary screen (AID 1146).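 Also: PC12 cells with 6xCRE LacZ reporter stimulated by forskolin 10 µM; beta-galactosidase reporter signal reflecting CREB driven transcription.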 Conditions: luminescence, 4.5 h, higher = more signal, called active from +8 up or from −8 down.
For test [6], the target named is Streptavidin (Streptomyces avidinii) (UniProt P22629). Description: compounds binding control protein streptavidin – biophysical, small-molecule microarray, 635/667 nm fluorescence, artefact control for SMM compound annotation, primary screen (AID 1147).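 Also: signal reflects streptavidin binding to arrayed compounds as a control protein.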 Conditions: higher = more signal.
Chain of Streptavidin (Streptomyces avidinii) (P22629 whole entry, looked up): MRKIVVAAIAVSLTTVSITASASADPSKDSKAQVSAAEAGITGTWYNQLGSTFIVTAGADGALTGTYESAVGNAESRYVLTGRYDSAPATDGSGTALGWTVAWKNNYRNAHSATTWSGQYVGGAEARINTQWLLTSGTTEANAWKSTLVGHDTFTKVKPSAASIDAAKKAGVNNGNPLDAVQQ
A short description of test [7]: probe aInhba binding on compound microarray – biochemical, small-molecule microarray, 635/667 nm fluorescence, primary screen (AID 1148).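 Also: score merges 667nm spot fluorescence with signal-to-noise for antibody binding to printed compounds.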 Conditions: higher = more signal.
For test [8], the target named is Torsin-1A (Homo sapiens) (UniProt O14656). Description: TOR1A wild-type binding on microarray – cell lysate, small-molecule microarray, lysate, 635/667 nm, primary screen (AID 1149). Particulars: COS7 hTOR1A-WT lysate, 635 nm fluorescence, higher = more signal.
Chain of Torsin-1A (Homo sapiens) (O14656 whole entry, looked up): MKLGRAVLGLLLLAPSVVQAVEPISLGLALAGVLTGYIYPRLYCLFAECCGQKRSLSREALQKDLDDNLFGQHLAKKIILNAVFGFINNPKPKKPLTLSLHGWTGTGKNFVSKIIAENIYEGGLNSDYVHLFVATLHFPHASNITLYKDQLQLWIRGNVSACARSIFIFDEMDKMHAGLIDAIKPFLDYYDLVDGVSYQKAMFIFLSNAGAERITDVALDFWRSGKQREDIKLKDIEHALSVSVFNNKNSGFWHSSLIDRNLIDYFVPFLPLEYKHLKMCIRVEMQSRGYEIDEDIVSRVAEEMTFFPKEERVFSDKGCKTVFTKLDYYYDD
Test [9] has the same target. Description: torsin A mutant lysate binding on microarrays – cell lysate, small-molecule microarray, COS7 lysate, 635/667 nm fluorescence, primary screen (AID 1150).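 Also: score pools 667 nm emission and signal to noise measuring lysate protein binding.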 Conditions: COS7 hTOR1A mutant lysate, 635 nm fluorescence, higher = more signal.
In test [10] the test system is Sonic hedgehog protein (Shh). Description: Sonic hedgehog microarray binding compounds – biochemical, small-molecule microarray, 635/667 nm fluorescence, primary screen (AID 1151).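 Also: Shh protein binding to compounds spotted on small-molecule microarray slides; score combines spot fluorescence intensity with signal-to-noise across triplicate slides.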 Particulars: 635 nm fluorescence, higher = more signal.
Test [11] in a line: optical density shifts of acrAB sulA E. coli – strain DRC41, OD650, 48 h, E. coli filamentation inducer project, primary screen (AID 1152).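 Also: E. coli MC1000 strain DRC41 lacking acrAB efflux pump and sulA.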 Particulars: higher = more signal, called active from +8 up or from −8 down.
Test [12] can be described thus: probe aLefty1 binding on compound microarray – biochemical, small-molecule microarray, 635/667 nm fluorescence, primary screen (AID 1153).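 Also: score merges spot fluorescence with signal-to-noise ratio from the scanned slide images.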 Conditions: higher = more signal.
The nature of test [13]: plasmodial surface anion channel blockers, osmotic lysis – cell-based, P. falciparum Indochina, OD700, 1 h, primary screen (AID 1154). Conditions: P. falciparum Indochina infected RBC osmotic lysis, higher = more signal, called active from +8 up or from −8 down.
Test [14] can be described thus: plasmodial surface anion channel blockers, osmotic lysis – cell-based, P. falciparum Indochina, OD700, 2 h, primary screen (AID 1155).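 Also: lysis reports solute entry through the parasite surface anion channel PSAC.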 Particulars: P. falciparum Indochina infected erythrocytes, higher = more signal, called active from +8 up or from −8 down.
Test [15] in a line: changes in parasitized red cell lysis, either direction – P. falciparum Indochina, OD700, 3 h, PSAC antagonist project, primary screen (AID 1156). Particulars: P. falciparum-infected erythrocytes, osmotic lysis, higher = more signal, called active from +8 up or from −8 down.
The nature of test [16]: plasmodial surface anion channel blockers, osmotic lysis – cell-based, P. falciparum Indochina, OD700, 18 h, primary screen (AID 1157). Particulars: P. falciparum Indochina infected erythrocytes, osmotic lysis OD700, 18 h; higher = more signal, called active from +8 up or from −8 down.
Test [17] can be described thus: S6 kinase pathway phospho-S6 level changes – cell-based, A549, cytoblot, luminescence, serum-stimulated, primary screen (AID 1158).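 Also: serum-stimulated A549 lung adenocarcinoma cells; signal is phosphorylated S6 detected by cytoblot immunostaining with HRP secondary.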 Conditions: 5 h, higher = more signal.
The target in test [18] is NADPH oxidase 2 (Homo sapiens) (UniProt P04839). Description: compounds shifting NOX2 Amplex Red fluorescence – cell-based, HEK293-NOX2, PMA-stimulated, NOX inhibitor project, primary screen (AID 1159). Also: test concentration not given here. Particulars: 45 min, higher = more signal, called active from +8 up or from −8 down.
Chain of NADPH oxidase 2 (Homo sapiens) (P04839 whole entry, looked up): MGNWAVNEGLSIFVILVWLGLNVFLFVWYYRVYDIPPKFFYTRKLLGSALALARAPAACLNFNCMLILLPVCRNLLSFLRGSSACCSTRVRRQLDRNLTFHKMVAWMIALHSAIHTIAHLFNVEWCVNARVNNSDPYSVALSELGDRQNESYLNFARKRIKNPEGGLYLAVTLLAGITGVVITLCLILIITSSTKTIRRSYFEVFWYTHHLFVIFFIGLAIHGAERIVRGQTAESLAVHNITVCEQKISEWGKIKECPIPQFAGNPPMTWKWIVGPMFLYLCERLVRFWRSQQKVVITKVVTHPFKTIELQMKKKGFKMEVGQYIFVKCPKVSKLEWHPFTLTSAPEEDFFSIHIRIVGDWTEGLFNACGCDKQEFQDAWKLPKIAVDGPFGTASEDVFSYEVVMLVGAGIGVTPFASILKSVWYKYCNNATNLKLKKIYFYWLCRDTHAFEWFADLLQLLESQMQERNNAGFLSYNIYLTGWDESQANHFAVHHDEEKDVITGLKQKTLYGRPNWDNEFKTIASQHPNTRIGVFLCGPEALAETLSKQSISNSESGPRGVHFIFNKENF
Test [19] concerns the target NADPH oxidase 4 (Homo sapiens) (UniProt Q9NPH5). Description: compounds shifting NOX4 Amplex Red fluorescence – cell-based, HEK293-NOX4, tetracycline-induced, NOX inhibitor project, primary screen (AID 1160). Particulars: HEK293-NOX4, Amplex Red H2O2 fluorescence, 45 min; higher = more signal, called active from +8 up or from −8 down.
Test [20] deals with NADPH oxidase 5 (Homo sapiens) (UniProt Q96PH1). Description: compounds shifting NOX5 Amplex Red fluorescence – cell-based, HEK293-NOX5, NOX inhibitor project, primary screen (AID 1161). Conditions: HEK293-NOX5, ionomycin, 45 min, higher = more signal.
Chain of NADPH oxidase 5 (Homo sapiens) (Q96PH1 whole entry, looked up): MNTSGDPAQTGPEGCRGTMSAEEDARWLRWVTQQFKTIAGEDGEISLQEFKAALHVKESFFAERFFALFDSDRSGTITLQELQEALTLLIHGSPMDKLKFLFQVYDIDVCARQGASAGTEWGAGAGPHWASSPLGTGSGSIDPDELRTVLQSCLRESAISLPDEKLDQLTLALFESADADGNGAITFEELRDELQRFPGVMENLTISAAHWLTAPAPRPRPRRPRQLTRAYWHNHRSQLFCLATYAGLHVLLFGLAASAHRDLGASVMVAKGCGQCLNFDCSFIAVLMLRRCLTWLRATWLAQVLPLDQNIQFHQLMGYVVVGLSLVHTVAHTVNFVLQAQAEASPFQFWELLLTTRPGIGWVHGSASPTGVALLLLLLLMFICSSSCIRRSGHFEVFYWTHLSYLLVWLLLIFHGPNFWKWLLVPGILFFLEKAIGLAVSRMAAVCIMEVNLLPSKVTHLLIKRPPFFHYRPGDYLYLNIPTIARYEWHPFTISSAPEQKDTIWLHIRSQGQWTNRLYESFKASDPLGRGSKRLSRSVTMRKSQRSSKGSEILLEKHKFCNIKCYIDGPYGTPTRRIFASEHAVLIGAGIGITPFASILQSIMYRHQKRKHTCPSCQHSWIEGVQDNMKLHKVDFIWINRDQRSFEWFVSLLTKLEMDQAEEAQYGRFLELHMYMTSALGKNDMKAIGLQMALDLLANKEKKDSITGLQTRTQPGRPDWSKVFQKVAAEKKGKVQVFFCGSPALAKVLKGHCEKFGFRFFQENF

Chain of NADPH oxidase 4 (Homo sapiens) (Q9NPH5 whole entry, looked up): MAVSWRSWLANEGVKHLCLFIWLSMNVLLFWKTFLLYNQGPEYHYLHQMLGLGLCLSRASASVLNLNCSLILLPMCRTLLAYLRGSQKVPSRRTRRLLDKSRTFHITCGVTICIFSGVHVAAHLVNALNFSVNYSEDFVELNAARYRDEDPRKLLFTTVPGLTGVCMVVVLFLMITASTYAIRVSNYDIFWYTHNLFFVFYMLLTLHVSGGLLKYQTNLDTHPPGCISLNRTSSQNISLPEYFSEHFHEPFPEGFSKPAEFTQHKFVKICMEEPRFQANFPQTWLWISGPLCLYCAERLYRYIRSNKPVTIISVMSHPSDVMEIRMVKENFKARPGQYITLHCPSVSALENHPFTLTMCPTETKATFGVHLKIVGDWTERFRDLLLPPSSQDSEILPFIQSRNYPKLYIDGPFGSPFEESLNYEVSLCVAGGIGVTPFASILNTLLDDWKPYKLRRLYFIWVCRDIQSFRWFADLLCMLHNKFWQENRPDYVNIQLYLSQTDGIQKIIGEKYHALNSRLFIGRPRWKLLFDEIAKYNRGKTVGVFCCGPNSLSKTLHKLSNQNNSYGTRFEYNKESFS

As for `CO[C@@H]1C=CCC(=O)N[C@@H](C)C(=O)OC[C@@H](NS(=O)(=O)c2ccc(C)cc2)[C@H](C)C=CCC(=O)OC[C@H]1C`, the composite z-score was -0.0979 in test [1]; -0.536 in test [6]; -0.304 in test [7]; 0.527 with Torsin-1A (Homo sapiens) [8]; 0.514 with Torsin-1A (Homo sapiens) [9]; 1.08 in test [10]. This compound yielded a composite z-score in test [12] of -0.141. The z-score in [2] is -1.03 (inactive); in test [3], 0.225 (inactive); in [4], 0.155 (inactive); in test [5] it was -1.23 (inactive); in test [11], -0.481 (inactive); in [13], 0.0412 (inactive). The z-score in [14] was 0.149 (inactive); in test [15], -0.802 (inactive); in [16], 0.109 (inactive); in test [17], -0.327; in [18], -9.51 (active); in test [19], 0.732 (inactive). For the same compound, the z-score in [20] is -0.0177.

Consider `CC(=O)OC[C@H]1O[C@H](CC=NOCC[C@@H]2C=C[C@H](OC(C)=O)[C@@H](COC(C)=O)O2)C=C[C@@H]1OC(C)=O`, for which the composite z-score in test [1] is 0.288; in test [6], 0.162; in test [7], -0.0471; with Torsin-1A (Homo sapiens) [8] it was 1.06; with Torsin-1A (Homo sapiens) [9], 1.05; in [10], 0.654. Besides, the composite z-score in test [12] is 0.0483. Also, the z-score in test [2] was 0.366 (inactive); in test [3] it was -0.358 (inactive); in test [4], 0.848 (inactive); in [5] it was 1.4 (inactive); in test [11], 0.645 (inactive); in [13] it was 0.421 (inactive). Also, the z-score in test [14] is 0.678 (inactive); in test [15], 0.286 (inactive); in test [16], 0.219 (inactive); in test [17], -0.696; in test [18], -0.175 (inactive); in test [19] it was 0.484 (inactive). Further, the z-score in test [20] was -0.705.

As for `CCOC(=O)[C@H](CC(C)C)NC(=O)CCC1CC(OC(=O)NCCc2ccc(F)cc2)CC2(CCCC(COC(=O)NCc3cccc(C(F)(F)F)c3)O2)O1` (stereo not given in full), the composite z-score in [1] is 0.0465; in [6] it was 0.0808; in test [7], -0.0762; with Torsin-1A (Homo sapiens) [8] it was 0.0857; with Torsin-1A (Homo sapiens) [9] it was 0.147; in [10] it was 0.909. The composite z-score in test [12] amounted to 0.0437. Besides, the z-score in test [2] was 0.215 (inactive); in test [3], 0.074 (inactive); in test [4], -0.437 (inactive); in test [5] it was 0.257 (inactive); in test [11], 0.265 (inactive); in test [13], 6.76 (inactive). Further, the z-score was 0.968 (inactive) in [14]; 0.0716 (inactive) in test [15]; 0.127 (inactive) in test [16]; -0.276 in test [17]; 0.61 (inactive) in test [18]; 0.703 (inactive) in test [19]. In test [20], the z-score came to 0.401.

`CCOC(=O)[C@H](Cc1ccccc1)NC(=O)CCC1CC(OC(=O)NCc2cccc3ccccc23)CC2(CCCC(COC(=O)NCCc3ccccc3OC)O2)O1` (stereo not given in full): the composite z-score in test [1] was 0.201; in [6], 0.486; in [7] it was -0.0552; with Torsin-1A (Homo sapiens) [8], 0.265; in the test with Torsin-1A (Homo sapiens) [9], 0.0946; in test [10], 1.1. This compound gave a composite z-score in test [12] of -0.101. Moreover, the z-score in test [2] was -0.534 (inactive); in test [3], 0.0213 (inactive); in test [4], 0.104 (inactive); in test [5], -0.745 (inactive); in test [11], -0.0287 (inactive); in test [13] it was -0.623 (inactive). The z-score is 0.185 (inactive) in [14]; -0.602 (inactive) in test [15]; 0.0286 (inactive) in [16]; -0.352 in test [17]; 0.884 (inactive) in test [18]; 1.15 (inactive) in [19]. Besides, the z-score in [20] was found to be 1.06.
